Results on 15 compounds are retold here after PubChem BioAssay (NCI).

Some test systems named below: RPMI-8226 leukemia; OVCAR-8 ovarian; OVCAR-5 ovarian; OVCAR-4 ovarian; SK-OV-3 ovarian; IGROV1 ovarian; OVCAR-3 ovarian; NCI/ADR-RES ovarian; HS 578T breast.
Common to all, as to experiment: NCI-60 one-dose screen, 48 h (100 = growth as untreated, 0 = no growth, -100 = all killed)
Common to all, as to conditions: 10 µM unless noted

About 83,000 compounds went through this panel and 20% of them were active in at least one assay; those are over-represented in the sample as a whole.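 Interpretation: 100, growth as untreated; towards 0, rising growth inhibition; 0, no net growth; 0 to -100, cell death. Compounds scoring below 10 were considered active.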 Unmarked numbers belong to inactive results. Calls of active or inactive are those of the source.

On to `CCCCc1n(Cc2ccc3ccccc3c2)cc[n+]1Cc1ccc2ccccc2c1`, for which the growth with RPMI-8226 leukemia was -39.9% (active); in the test with OVCAR-8 ovarian, -35.8% (active); in the test with OVCAR-5 ovarian it was 8.66% (active); in the test on OVCAR-4 ovarian, 9.46% (active); with SK-OV-3 ovarian it was -3.39% (active); in the test with IGROV1 ovarian it was -57.9% (active). The growth was -80.1% (active) with OVCAR-3 ovarian and 87.9% with NCI/ADR-RES ovarian.

`N#Cc1c(NC(=O)c2ccco2)[n+]([O-])c2ccccc2[n+]1[O-]`: the growth in the test with RPMI-8226 leukemia was 447%; in the test with OVCAR-8 ovarian it was 90.3%; in the test on OVCAR-5 ovarian, 89.7%; in the test with OVCAR-4 ovarian, 109%; in the test on SK-OV-3 ovarian, 110%; in the test with IGROV1 ovarian, -49.8% (active). The growth in the test on HS 578T breast is 98%; in the test with NCI/ADR-RES ovarian, 116%.

For `OC(c1ccccc1)C(NCc1ccccc1)c1ccccc1` (stereo not given), the growth with RPMI-8226 leukemia is 84.3%; in the test on OVCAR-8 ovarian, 109%; in the test on OVCAR-5 ovarian it was 88.6%; with OVCAR-4 ovarian, 94.3%; with SK-OV-3 ovarian, 101%; in the test with IGROV1 ovarian, 96.7%. Moreover, the growth is 111% in the test with OVCAR-3 ovarian, 107% with HS 578T breast and 85.1% in the test on NCI/ADR-RES ovarian.

Regarding `O=C(/C=C/c1ccc([N+](=O)[O-])cc1)c1ccc2c3c(cccc13)CC2`, the growth with RPMI-8226 leukemia is -14.1% (active); with OVCAR-8 ovarian, 28.7%; with OVCAR-5 ovarian, 89.8%; with OVCAR-4 ovarian, 75.8%; with SK-OV-3 ovarian, 91.4%; with OVCAR-3 ovarian it was 66.9%. Further, the growth in the test with HS 578T breast is -4.95% (active); in the test on NCI/ADR-RES ovarian it was 83.3%.

On to `Cc1ccc2nc(-c3ccc(N(C)C)c(Br)c3)cn2c1`, for which the growth in the test on RPMI-8226 leukemia was 71%; with OVCAR-8 ovarian, 93.8%; in the test on OVCAR-5 ovarian, 92.6%; in the test on OVCAR-4 ovarian, 115%; in the test with SK-OV-3 ovarian, 94.4%; with IGROV1 ovarian it was -8.76% (active). In addition, the growth was 103% in the test on OVCAR-3 ovarian, 83.2% in the test with HS 578T breast and 78.2% in the test with NCI/ADR-RES ovarian.

Regarding `O=[N+]([O-])c1ccc(NS(=O)(=O)c2ccc(Cl)c(Cl)c2)cc1`, the growth in the test on RPMI-8226 leukemia was 35.6%; in the test with OVCAR-8 ovarian, 79.2%; in the test on OVCAR-5 ovarian, 113%; with OVCAR-4 ovarian it was 63.4%; in the test with SK-OV-3 ovarian it was 94.3%; with IGROV1 ovarian it was 88.7%. For the same compound, the values for the growth with OVCAR-3 ovarian, with HS 578T breast and with NCI/ADR-RES ovarian were 78.3%, 93.7% and 83.2%, respectively.

As for `Cc1cc(C)c(C(=O)c2cccs2)c(C)c1`, the growth with RPMI-8226 leukemia is 98.1%; with OVCAR-8 ovarian, 106%; in the test on OVCAR-5 ovarian it was 98.1%; in the test on OVCAR-4 ovarian, 109%; in the test on SK-OV-3 ovarian, 101%; in the test on IGROV1 ovarian it was 97.7%. In addition, the growth is 113% in the test with OVCAR-3 ovarian, 109% with HS 578T breast and 105% in the test with NCI/ADR-RES ovarian.

On to `Cc1cc(=O)[nH]c(/C(=N/Nc2ccccc2)C(=O)c2ccc(Cl)cc2)n1`, for which the growth in the test with RPMI-8226 leukemia was 96.6%; in the test on OVCAR-8 ovarian, 92.8%; in the test with OVCAR-5 ovarian, 117%; in the test with OVCAR-4 ovarian, 111%; in the test on SK-OV-3 ovarian, 98.3%; in the test with IGROV1 ovarian it was 17.6%. In addition, the growth in the test on OVCAR-3 ovarian was 97.5%; in the test with HS 578T breast, 83.6%; in the test with NCI/ADR-RES ovarian, 106%.

Take `CC(C)Sc1nc(Cl)c(C#N)c(-c2ccc(F)cc2)n1`: the growth in the test with RPMI-8226 leukemia is 78.5%; with OVCAR-8 ovarian, 97.1%; in the test on OVCAR-5 ovarian, 99.2%; with OVCAR-4 ovarian, 107%; in the test on SK-OV-3 ovarian, 110%; in the test on IGROV1 ovarian, 103%. The growth with OVCAR-3 ovarian was 128%; with NCI/ADR-RES ovarian, 105%.

For `NS(=O)(=O)c1cc(C2(O)NC(=O)c3ccccc32)ccc1Cl` (stereo not given), the growth in the test on RPMI-8226 leukemia was 93.2%; with OVCAR-8 ovarian it was 103%; with OVCAR-5 ovarian it was 99.1%; in the test on OVCAR-4 ovarian, 112%; in the test with SK-OV-3 ovarian it was 108%; with IGROV1 ovarian it was 97.1%. For the same compound, the growth with OVCAR-3 ovarian was 123%; with HS 578T breast, 118%; in the test on NCI/ADR-RES ovarian it was 107%.

As for `COP(=O)(OC)C(c1ccccc1)(c1ccccc1)c1ccccc1`, the growth with RPMI-8226 leukemia was 87.5%; with OVCAR-8 ovarian, 94.6%; in the test on OVCAR-5 ovarian, 101%; with OVCAR-4 ovarian, 93.2%; in the test on SK-OV-3 ovarian, 108%; in the test with IGROV1 ovarian, -9.3% (active). Also, the growth was 86.7% in the test on OVCAR-3 ovarian, 94.5% in the test with HS 578T breast and 95.9% with NCI/ADR-RES ovarian.

For the compound `CCOC(=O)/C(=C/CC/C(C)=C/CC/C(C)=C/CCc1ccoc1)CC(=O)N1CCCCC1`, the growth is -5.3% (active) in the test on RPMI-8226 leukemia; 72.4% in the test on OVCAR-8 ovarian; 64.6% with OVCAR-5 ovarian; 64.8% with OVCAR-4 ovarian; 84.4% with SK-OV-3 ovarian; 77.8% in the test with IGROV1 ovarian. Moreover, the growth is 12.5% in the test on OVCAR-3 ovarian, 74.3% in the test on HS 578T breast and 50.6% with NCI/ADR-RES ovarian.

Take `N#Cc1c(NC(=O)c2ccco2)[n+]([O-])c2cc(Cl)c(Cl)cc2[n+]1[O-]`: the growth is 92.2% in the test with RPMI-8226 leukemia; 100% in the test with OVCAR-8 ovarian; 87.4% with OVCAR-5 ovarian; 100% in the test with OVCAR-4 ovarian; 118% with SK-OV-3 ovarian; -12.2% (active) with IGROV1 ovarian. The results for the growth in the test with OVCAR-3 ovarian, with HS 578T breast and with NCI/ADR-RES ovarian were 109%, 84.4% and 88.7%, respectively.

Regarding `O=C(Nc1nn2c(-c3cc(C(F)(F)F)cc(C(F)(F)F)c3)nnc2s1)C1CCCC1`, the growth with RPMI-8226 leukemia is 20.5%; with OVCAR-8 ovarian, 12%; in the test with OVCAR-5 ovarian, 18.6%; with OVCAR-4 ovarian, 18.8%; in the test on SK-OV-3 ovarian, 5.54% (active); with IGROV1 ovarian, 40%. Besides, the growth with OVCAR-3 ovarian is 22.9%; in the test with HS 578T breast it was 21.6%; in the test on NCI/ADR-RES ovarian, 2.45% (active).

As to `COC(=O)c1c(NC(=O)CSc2nnnn2-c2ccc(OC)cc2)sc(C)c1C`, the growth with RPMI-8226 leukemia was 89.8%; in the test on OVCAR-8 ovarian, 87%; with OVCAR-5 ovarian it was 103%; with OVCAR-4 ovarian it was 94.5%; in the test on SK-OV-3 ovarian, 95.9%; in the test with OVCAR-3 ovarian, 99.2%. Further, the growth was 31.7% with HS 578T breast and 83.9% with NCI/ADR-RES ovarian.
